Shown are actives, neighbours in structure and some others; about 2.4% of the full set was active somewhere.
D2 antagonist: antagonizes the human D2 dopamine receptor. HEK293 TREx D2 cells, calcium flux, dopamine EC80. inhibition, % at 10 µM. hit rate 2% among 340,000. AID 485344; in the data active = inhibition above about 30%; inactive = below that, where a call was filed
Target sequence (P14416 whole entry, looked up): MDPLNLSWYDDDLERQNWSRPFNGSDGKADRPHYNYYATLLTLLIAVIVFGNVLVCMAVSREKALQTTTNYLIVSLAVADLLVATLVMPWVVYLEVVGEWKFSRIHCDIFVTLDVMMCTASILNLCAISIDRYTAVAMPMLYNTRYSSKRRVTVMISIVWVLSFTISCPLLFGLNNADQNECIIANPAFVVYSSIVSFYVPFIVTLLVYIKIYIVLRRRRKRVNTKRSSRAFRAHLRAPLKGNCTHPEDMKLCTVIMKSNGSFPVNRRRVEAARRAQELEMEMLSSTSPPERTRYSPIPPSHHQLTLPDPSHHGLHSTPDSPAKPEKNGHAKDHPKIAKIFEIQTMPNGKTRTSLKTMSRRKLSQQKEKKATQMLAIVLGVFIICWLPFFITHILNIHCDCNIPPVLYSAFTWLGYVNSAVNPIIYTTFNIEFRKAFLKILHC
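Compounds are added to dye-loaded, induced HEK293 T-REx cells coupled to calcium release via D2; after a 3 min kinetic read an EC80 dopamine stimulus is given and fluorescence is recorded for 3 more min.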
D2 PAM-1: positive allosteric modulators of human D2 dopamine receptor; P14416; HEK293 T-REx D2, calcium flux, EC20 dopamine potentiation; potentiation, % at 10 µM; hit rate 0.34% among 340,000;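 active = potentiation over 3 SD above the plate norm, cut at about 30% in these data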
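Tetracycline-induced HEK293 T-REx cells force-coupled to calcium signalling expressed D2; compounds were pin-added after a 10 s baseline, read kinetically 180 s, then an EC20 dopamine challenge followed with a further 180 s calcium read.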
D2 PAM-2: human D2 receptor positive allosteric modulation | potentiation, % (no concentration beside the values) | P14416 | hit rate 0.23% among 360,000 | DiscoveRx D2 beta-arrestin cells, luminescence, 90 min; 100% = 57 uM dopamine signal | AID 624464; in the data active = potentiation above about 50%; inconclusive = mostly about 30% to 49%
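PathHunter beta-arrestin assay in DiscoveRx D2 cells. Compounds were added with an EC20 of dopamine (50 nM final) for 90 min at 37 deg C. Luminescence was read 1 h after detection reagent, with 57 uM dopamine as the EC100 control.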
D2 ag-1: agonists of human D2 dopamine receptor; HEK293 T-REx D2 cells, calcium flux agonist mode; activation, % at 2 µM; hit rate 0.53% among 340,000; AID 485358;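 active = activation over 3 SD above normal in the single-dose calcium agonist read, cut at about 30% in these data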
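HEK293 Trex D2 cells, tetracycline-induced, o/n 30 C 5% CO2; no-wash Ca dye, RT 30–90 min; 10-cycle baseline, 23 nl cpd added, kinetic Ca read 180 s; agonist hits = positive Ca response.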
D2 ag-2: human D2 receptor agonism in beta-arrestin assay; activation, % (concentration not given with the values); P14416; hit rate 0.084% among 360,000; DiscoveRx PathHunter D2 beta-arrestin, luminescence, 90 min; 100% = 57 uM dopamine signal; in the data active = activation above about 40%; inconclusive = between about 15% and that limit
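Agonist mode: compounds alone added to overnight-plated D2 PathHunter cells for 90 min at 37 C, with 57 uM final dopamine (EC100) defining full response. Beta-arrestin recruitment detected by chemiluminescent reagent, read after 1 h at ambient temperature.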
Each line names hits and unclear results; the compound was inactive in the other large screens.

CCc1cccc(C)c1NC(=O)CN1C(=O)c2cccc3cccc1c23	none (no result: D2 antagonist, D2 PAM-1, D2 PAM-2, D2 ag-2)
CC1CCCN(CCCNC(=O)c2coc3nc4ccccc4nc23)C1 (configuration not stated)	D2 antagonist 33
CCN(CC)c1ccc(/C=N/NC(=O)CNC(=O)c2ccc3c(c2)OCCO3)cc1	D2 antagonist 33
CC(C)Sc1oc(-c2ccco2)nc1S(=O)(=O)c1ccccc1	D2 antagonist 33
Cc1cc(-c2ccc(C)c(S(=O)(=O)Nc3cccc(C#N)c3)c2)on1	none (no result: D2 antagonist, D2 PAM-2, D2 ag-2)
Fc1cccc(Cc2noc(CN3CCOCC3)n2)c1	none
CCCCNCCOCCOc1ccc(Cl)cc1Br	D2 antagonist 72.3
COc1ccc(S(=O)(=O)c2cnc(SCC(=O)Nc3cc(F)ccc3C)[nH]c2=O)cc1Cl	none (no result: D2 antagonist, D2 PAM-2, D2 ag-2)
O=C1CCC(c2ccccc2)N1C(=O)c1cccnc1 (configuration not stated)	D2 PAM-1 38
Cc1ccc(C(=O)N2CCOCC2)cc1S(=O)(=O)Nc1cccc(C)c1C	D2 antagonist 42
O=C(O)c1ccccc1OC(C(=O)Nc1cc(Cl)cc(Cl)c1)c1ccccc1 (configuration not stated)	D2 antagonist 36.1
CC1CCN(S(=O)(=O)c2cc(C(=O)NC3(C)CCS(=O)(=O)C3)ccc2Br)CC1 (configuration not stated)	D2 antagonist 31
Cc1sc2ncnc(SCC(=O)NC3CCCC3)c2c1C	D2 antagonist 31.8 (no result: D2 PAM-1)
Cc1ccc2c(c1)cc(CN(Cc1ccco1)C(=O)COc1ccccc1)c1nnnn12	none
COc1ccc(NC(=O)C2CCCN(c3cc(C)nc4ncnn34)C2)cc1 (configuration not stated)	D2 antagonist 30
CCOC(=O)C1CCCN(C(=O)c2cn(CC)c3ccc(S(=O)(=O)N(C)C)cc3c2=O)C1 (configuration not stated)	D2 antagonist 35
COc1ccc(CN2CCC(C(=O)c3ccc(Cl)cc3)CC2)cc1	D2 antagonist 35
CC(=O)Nc1ccc(NC(=O)CSc2ccccn2)cc1	none
COc1ccc(Cl)cc1NC(=O)Cc1coc2c(C)c(C)ccc12	none (no result: D2 antagonist, D2 PAM-2, D2 ag-2)
CCC(C)NCCOc1cc(C)cc(C)c1C (configuration not stated)	D2 antagonist 51
COC(=O)c1ccccc1NC(=O)NC1CCN(Cc2ccccc2)CC1	D2 antagonist 64
CCN1CCN(c2c(S(=O)(=O)c3ccc(C)c(C)c3)cnc3ccc(F)cc23)CC1	D2 antagonist 37
Cc1c(/C=C(\C#N)C(=O)Nc2cccc(Cl)c2)c2ccccc2n1Cc1ccccc1	none (no result: D2 antagonist, D2 PAM-2, D2 ag-2)
Cc1noc(C)c1S(=O)(=O)NCCc1csc2nc(-c3ccc(Cl)cc3)nn12	none (no result: D2 antagonist, D2 PAM-2, D2 ag-2)
Cc1ccc(N2CC(C(=O)OCC(=O)Nc3cc(C)on3)CC2=O)c(C)c1 (configuration not stated)	none
CCN(c1ccccc1)c1nnc(NC(=O)Nc2cccc(Br)c2)s1	none (no result: D2 antagonist, D2 PAM-2, D2 ag-1, D2 ag-2)
CSc1oc(-c2ccco2)nc1S(=O)(=O)c1ccccc1	none
Clc1ccccc1Cn1nnc2c(N3CCCC3)ncnc21	none
Cc1ccc(CN2CC(C(=O)O)CC2=O)cc1 (configuration not stated)	D2 PAM-1 30
CCOc1cccc(CNc2ccc(O)cc2)c1OCc1ccc(Cl)cc1	D2 PAM-2 91, D2 ag-2 inconclusive
CCCNC(=O)COC(=O)/C=C/c1ccc(C)o1	D2 antagonist 30
CCOC(=O)c1cc(S(=O)(=O)NC2CCC(C)CC2)cn1C (configuration not stated)	D2 PAM-1 99
CCOc1ccccc1NC(=O)CCc1c(C)nc2c(c(C)nn2-c2ccccc2)c1C	none (no result: D2 antagonist, D2 PAM-2, D2 ag-2)
Cc1ccn2c(=O)c(C(=O)NC(C)c3ccccc3)c(O)nc2c1 (configuration not stated)	none (no result: D2 antagonist, D2 PAM-2, D2 ag-1, D2 ag-2)
CCn1cc(C(=O)O)c(=O)c2cc(F)c(N3CCN(C(=S)NC(=O)c4ccccc4Br)CC3)cc21	D2 PAM-1 30.7
COc1cc(/C=N/NC(=O)c2cccc3ccccc23)cc(OC)c1O	none
COc1ccc(OC)c(S(=O)(=O)N2CCN(CC(O)COc3ccccc3)CC2)c1 (configuration not stated)	D2 antagonist 48
O=C(Cn1cc(S(=O)(=O)Cc2ccccc2F)c2ccccc21)NCc1ccccc1Cl	none (no result: D2 antagonist, D2 PAM-2, D2 ag-2)
O=C(CN(Cc1cccs1)C(=O)CNS(=O)(=O)c1ccc(F)cc1)NCC1CCCO1 (configuration not stated)	none
COC(=O)c1ccc(C)c(NC(=O)Cn2cnc3ccccc3c2=O)c1	D2 antagonist 35
CCc1ccccc1Nc1cc(C(=O)NC(C)c2ccccc2)c2ccccc2n1 (configuration not stated)	none (no result: D2 antagonist, D2 PAM-2, D2 ag-2)
CN(C)S(=O)(=O)c1ccc(NC=C(C#N)C#N)cc1	none
Cc1cccc(C)c1OCc1cc(=O)n2c(-c3ccccc3)csc2n1	none (no result: D2 antagonist, D2 PAM-1, D2 PAM-2, D2 ag-2)
O=C(Nc1nnc(SCC(=O)N2CCCCC2)s1)c1ccc(F)cc1F	D2 antagonist 55
C=CCSc1nc(C)c(CC=C)c(=O)[nH]1	D2 PAM-1 35
Cc1cc(C)cc(NC(=O)C/C(N)=N/O)c1	D2 antagonist 71
CCOC(=O)c1c(C)n(-c2ccc(C)cc2)c2c(CC(C)=O)c(Br)c(OC)c(O)c12	none
Cc1ccc(N2C(N)=C(C#N)C3(C(=O)N(C)c4ccccc43)C3=C2CC(C)(C)CC3=O)cc1Cl (configuration not stated)	none
CCOC(=O)C1=C(COC(=O)COc2ccc(Br)cc2)NC(=O)NC1C (configuration not stated)	D2 antagonist 83
CC(=O)OC1CC2(C)/C(=N\O)CCC2C2CCc3cc(O)ccc3C12 (configuration not stated)	D2 ag-2 41 (no result: D2 antagonist, D2 PAM-1, D2 ag-1)
O=C(Nc1ccc(Cl)cn1)c1cccc(S(=O)(=O)N2CCCC2)c1	none
O=C(COC(=O)CCc1c[nH]c(=O)[nH]1)Nc1cccc(Cl)c1	D2 antagonist 35.0
CCOc1ccc(-n2c(=O)c3c4c(sc3n(Cc3cccc(Cl)c3)c2=O)CCCC4)cc1	none (no result: D2 antagonist, D2 PAM-2, D2 ag-2)
CC1CCc2nc(NC(=O)CN3CCN(c4ccccc4)CC3)sc2C1 (configuration not stated)	none
c1ccc2c(NC3CCCC3)nnc(NC3CCCC3)c2c1	D2 antagonist 49
CCOC(=O)c1c(NC(=O)C(C)Sc2cn(CCNC(=O)c3c(F)cccc3F)c3ccccc23)sc2c1CCC2 (configuration not stated)	none (no result: D2 antagonist, D2 PAM-2, D2 ag-2)
CC1=C(n2nnc([N+](=O)[O-])n2)C(c2cccnc2)C(C#N)=C(N)O1 (configuration not stated)	D2 PAM-2 110, D2 ag-2 inconclusive
CCOC(=O)CC1=C(C(=O)OCC)C(c2cccnc2)C(C#N)=C(N)O1 (configuration not stated)	none
